Results filed as inconclusive are left out. Calls of active or inactive are those of the source. Unless noted, calls follow the shape of the dose curve; as a rule, active = well fitted curve in the direction sought with a large enough effect; inconclusive = small, poorly fitted or top-dose-only effect, or another doubt; inactive = no such curve, though single readings can be large; an effect the other way counts as inactive or inconclusive.
Legend:
[1] = qHTS to identify inhibitors of the type 1 interferon - major histocompatibility complex class I in skeletal muscle: primary screen against the NCATS Pharmaceutical Collection (AID 1347407);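 also: luminescence of HiBiT knocked into endogenous HLA-B as interferon-induced MHC class I level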
How it was run: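 Cells were seeded with 4 ng/ml IFN-beta, incubated 1 h, then dosed with compounds over eight 1:5 steps up to 46 uM final. After 24 h at 37 C, HiBiT lytic reagent was added and luminescence read after 10 min lysis in the dark.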

[2] = molecular target: Protein phosphatase 1D (Homo sapiens) (UniProt O15297); assay: RapidFire Mass Spectrometry qHTS Assay for Modulators of WT P53-Induced Phosphatase 1 (WIP1) (AID 1347424);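 also: amount of dephosphorylated VEPPL-S-QETFS peptide product formed by WIP1; series mostly up to about 63 µM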
How it was run: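 RapidFire mass spectrometry measured dephosphorylated peptide after 5 min room-temperature reaction of 2 uM VEPPL-pS-QETFS with 10 nM WIP1 (50 mM Tris-HCl pH 7.5, 30 mM MgCl2, 0.1 mM EGTA, BSA), following 1 hr compound preincubation; 1 uM isotope-labelled product standard.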

[3] = molecular target: Protein phosphatase 1D (Homo sapiens) (UniProt O15297); assay: Rhodamine-PBP qHTS Assay for Modulators of WT P53-Induced Phosphatase 1 (WIP1) (AID 1347425)
How it was run: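 5 nM WIP1 + 10 uM Rh-PBP, 50 mM Tris pH 7.5, 30 mM MgCl2, 1 mM TCEP, 0.1 mM EGTA, BSA; cpds pinned, 1 hr RT; + 10 uM phosphopeptide; fluorescence 1-min reads x 11 min; delta = f1 - f0.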

[4] = Primary qHTS for inhibitors of La Crosse Virus (LACV) - induced cell death in SH-SY5Y cells (AID 1508616);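 also: top concentration of the series differs between compounds; higher means more rescue of cells from virus-induced death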
How it was run: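 Screening measures cell viability in LACV-infected SH-SY5Y cultures. Compound was added before virus (0.01 MOI), and ATP was detected by luminescence 6 days later.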

[5] = molecular target: Calcium and integrin-binding protein 1 (Homo sapiens) (UniProt Q99828); assay: Primary qHTS for Identification of Calcium Integrin Binding Protein 1 (CIB1) Competitor (AID 1508620);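 also: GST tagged CIB1 binding a fluorescein labelled alphaIIb integrin peptide tracer; top concentration of the series differs between compounds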
How it was run: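 CIB1-GST (1 uM final) and compound incubated 15 min at room temperature before adding FITC-alphaIIb peptide tracer (100 nM final). Competition for binding read by fluorescence polarization (ex 480, em 540) after another 15 min at room temperature.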

[6] = Primary qHTS for small molecule stabilizers of the endoplasmic reticulum resident proteome: Secreted ER Calcium Modulated Protein (SERCaMP) assay (AID 1508630)
How it was run: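 The SH-SY5Y reporter protocol was run at 3 concentrations up to 38.3 uM (primary) or 11 concentrations (follow-up): 16 h compound, 100 nM thapsigargin for 4 h, then extracellular luciferase luminescence.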

[7] = A High-Content qHTS Against Drug Library for the Identification of Small Molecules that Inhibit DYT1 Early Onset Primary Dystonia-Associated Cell Pathology (AID 1645839; calls by dose curve; also: series mostly up to about 46 µM)
How it was run: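 High-content imaging quantified EGFP-TorsinA mislocalization in HEK293-derived cells inducibly expressing DYT1 mutant torsinA, after 48 h exposure to compound given together with tetracycline induction. Cell count served as a toxicity channel alongside %pathology.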

[8] = molecular target: Cytochrome P450 2D6 (Homo sapiens) (UniProt P10635); assay: Cytochrome P450 family 2 subfamily D member 6 (CYP2D6) small molecule antagonists: luciferase biochemical (cell-free) qHTS assay (AID 1645840; active = well fitted curve in the direction sought with a large enough effect in the repeat runs; an effect the other way counts as inactive or inconclusive; also: nearly all actives have a fitted effect of over 55% in size; also: potency is read from the fitted curve at half-maximal effect)
How it was run: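 P450-Glo CYP2D6 system: proluciferin substrate converted by enzyme to luciferin, read by luminescence proportional to activity. Enzyme-substrate mix with compound 10 min at room temperature, then NADPH regeneration 1 h before detection reagent.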

[9] = molecular target: Cytochrome P450 2C9 (Homo sapiens) (UniProt P11712); assay: Cytochrome P450 family 2 subfamily C member 9 (CYP2C9) small molecule antagonists: luciferase biochemical (cell-free) qHTS assay (AID 1645842; active = well fitted curve in the direction sought with a large enough effect in the repeat runs; an effect the other way counts as inactive or inconclusive; also: nearly all actives have a fitted effect of over 55% in size; also: potency is read from the fitted curve at half-maximal effect)
How it was run: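 P450-Glo CYP2C9 system: proluciferin substrate with enzyme in mix containing 0.4% BSA, 10 min at room temperature, then NADPH regeneration solution added and incubated 1 h at 37C. Detection reagent stopped reaction; luminescence read after 20 min as RLU.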

[10] = qHTS to identify inhibitors of the type 1 interferon - major histocompatibility complex class I in skeletal muscle: primary screen against the NCATS Mechanism Interrogation Plate v5.0 (MIPE) Libary (AID 1347411); also: nearly all actives have a fitted effect of over 65% in size
How it was run: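 IFN-beta-driven (4 ng/ml) HLA-B-HiBit expression in CRISPR-tagged C25cl48 myoblasts; compounds 11-pt, 1:3, max 46 uM, 24 hr exposure; lytic NanoLuc complementation luminescence.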

[11] = Counterscreen qHTS for small molecule stabilizers of the endoplasmic reticulum resident proteome: GLuc-NoTag assay (AID 1508627);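 also: SH-SY5Y cells given compound then 100 nM thapsigargin to empty ER calcium; series mostly up to about 76 µM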
How it was run: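 Counterscreen line: SH-SY5Y-GLuc-NoTag cells, treated with compound 19 hr before a 4 hr, 100 nM thapsigargin calcium depletion. Secreted Gaussia luciferase in the medium was measured by luminescence after coelenterazine was added (0.07x final), with cells unlysed.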

[12] = Confirmatory qHTS for small molecule stabilizers of the endoplasmic reticulum resident proteome: Secreted ER Calcium Modulated Protein (SERCaMP) assay (AID 1508628); also: series mostly up to about 76 µM; nearly all actives have a fitted effect of over 40% in size
How it was run: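 GLuc-SERCaMP-expressing SH-SY5Y cells, pretreated 16 h with compound, are challenged with thapsigargin to empty ER calcium stores; after 4 h, coelenterazine is added directly to the medium and luminescence is imaged.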

[13] = molecular target: Cytochrome P450 3A4 (Homo sapiens) (UniProt P08684); assay: Cytochrome P450 family 3 subfamily A member 4 (CYP3A4) small molecule antagonists: luciferase qHTS assay (AID 1645841; active = well fitted curve in the direction sought with a large enough effect in the repeat runs; an effect the other way counts as inactive or inconclusive; also: nearly all actives have a fitted effect of over 45% in size)
How it was run: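 Luminescent CYP3A4 activity readout: compounds plus enzyme-substrate mix 10 min at room temperature, reaction started with NADPH regenerating system for 1 h, stopped with detection reagent, read after 20 min. Ketoconazole served as control.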

Measured: Potency

Chain of Calcium and integrin-binding protein 1 (Homo sapiens) (Q99828 whole entry, looked up): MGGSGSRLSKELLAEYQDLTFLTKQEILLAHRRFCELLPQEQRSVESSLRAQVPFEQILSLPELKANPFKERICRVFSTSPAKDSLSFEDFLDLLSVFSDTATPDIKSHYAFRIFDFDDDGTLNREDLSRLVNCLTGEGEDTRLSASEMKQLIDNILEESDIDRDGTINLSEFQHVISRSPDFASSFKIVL
Chain of Protein phosphatase 1D (Homo sapiens) (O15297 whole entry, looked up): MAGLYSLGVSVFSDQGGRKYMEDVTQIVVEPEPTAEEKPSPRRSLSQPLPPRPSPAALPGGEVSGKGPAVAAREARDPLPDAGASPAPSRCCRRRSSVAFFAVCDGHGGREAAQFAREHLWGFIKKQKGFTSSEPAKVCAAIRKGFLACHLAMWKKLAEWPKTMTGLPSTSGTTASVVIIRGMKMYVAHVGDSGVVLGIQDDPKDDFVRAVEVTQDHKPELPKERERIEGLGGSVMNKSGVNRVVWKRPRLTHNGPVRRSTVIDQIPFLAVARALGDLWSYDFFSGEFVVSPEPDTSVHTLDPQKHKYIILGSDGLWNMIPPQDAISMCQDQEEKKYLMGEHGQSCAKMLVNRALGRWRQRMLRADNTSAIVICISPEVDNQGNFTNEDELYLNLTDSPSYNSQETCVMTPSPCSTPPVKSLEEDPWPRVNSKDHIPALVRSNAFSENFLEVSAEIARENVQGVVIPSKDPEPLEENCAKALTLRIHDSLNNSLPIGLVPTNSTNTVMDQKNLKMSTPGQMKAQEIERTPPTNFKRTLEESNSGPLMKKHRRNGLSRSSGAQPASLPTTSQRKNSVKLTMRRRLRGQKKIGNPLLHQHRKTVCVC
Chain of Cytochrome P450 2C9 (Homo sapiens) (P11712 whole entry, looked up): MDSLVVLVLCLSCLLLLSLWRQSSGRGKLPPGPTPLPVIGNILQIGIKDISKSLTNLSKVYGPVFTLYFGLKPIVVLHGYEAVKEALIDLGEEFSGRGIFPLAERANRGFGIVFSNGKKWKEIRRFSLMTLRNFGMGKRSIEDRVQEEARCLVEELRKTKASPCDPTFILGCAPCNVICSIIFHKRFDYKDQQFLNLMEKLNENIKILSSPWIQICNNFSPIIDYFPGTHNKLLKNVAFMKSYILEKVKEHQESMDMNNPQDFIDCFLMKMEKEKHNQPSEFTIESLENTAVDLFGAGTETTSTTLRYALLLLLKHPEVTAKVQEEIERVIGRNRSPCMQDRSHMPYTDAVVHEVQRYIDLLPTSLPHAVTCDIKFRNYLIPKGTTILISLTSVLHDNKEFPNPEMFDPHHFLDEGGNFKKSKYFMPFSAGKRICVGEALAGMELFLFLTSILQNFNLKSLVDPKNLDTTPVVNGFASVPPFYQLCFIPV
Chain of Cytochrome P450 2D6 (Homo sapiens) (P10635 whole entry, looked up): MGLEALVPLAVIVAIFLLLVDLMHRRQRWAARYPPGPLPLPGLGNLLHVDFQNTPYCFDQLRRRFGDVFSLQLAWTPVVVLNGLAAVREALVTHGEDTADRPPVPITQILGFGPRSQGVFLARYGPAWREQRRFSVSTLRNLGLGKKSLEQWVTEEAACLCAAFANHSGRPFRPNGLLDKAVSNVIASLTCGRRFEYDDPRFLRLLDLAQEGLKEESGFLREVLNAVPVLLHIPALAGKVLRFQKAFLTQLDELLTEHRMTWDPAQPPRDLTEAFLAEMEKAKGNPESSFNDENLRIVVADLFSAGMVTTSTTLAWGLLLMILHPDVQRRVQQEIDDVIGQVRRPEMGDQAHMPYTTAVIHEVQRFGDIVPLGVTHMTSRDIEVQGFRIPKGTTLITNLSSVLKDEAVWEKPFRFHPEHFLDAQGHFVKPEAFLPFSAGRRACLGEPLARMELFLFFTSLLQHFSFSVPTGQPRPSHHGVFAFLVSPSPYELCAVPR
Chain of Cytochrome P450 3A4 (Homo sapiens) (P08684 whole entry, looked up): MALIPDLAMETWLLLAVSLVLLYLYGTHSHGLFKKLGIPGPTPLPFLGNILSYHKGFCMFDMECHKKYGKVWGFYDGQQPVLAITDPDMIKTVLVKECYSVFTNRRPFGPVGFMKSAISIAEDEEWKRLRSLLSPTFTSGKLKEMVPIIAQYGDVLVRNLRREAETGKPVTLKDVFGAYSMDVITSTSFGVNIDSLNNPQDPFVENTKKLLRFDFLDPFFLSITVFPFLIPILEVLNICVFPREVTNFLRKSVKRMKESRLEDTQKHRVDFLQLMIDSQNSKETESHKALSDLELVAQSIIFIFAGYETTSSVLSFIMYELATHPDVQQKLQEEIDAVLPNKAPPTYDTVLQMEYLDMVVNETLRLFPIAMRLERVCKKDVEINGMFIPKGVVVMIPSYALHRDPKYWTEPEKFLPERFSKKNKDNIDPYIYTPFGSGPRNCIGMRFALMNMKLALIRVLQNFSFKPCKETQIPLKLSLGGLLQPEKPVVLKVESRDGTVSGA

CC(Cc1cccc(C(F)(F)F)c1)NCCOC(=O)c1ccccc1 (configuration not stated)
active: [8] 0.0069 µM | [9] 19.5 µM
not listed: [10] | [11] | [12] | [13]
inactive: all other assays above

CC(=O)N(O)CCCCCNC(=O)CCC(=O)N(O)CCCCCNC(=O)CCC(=O)N(O)CCCCCN
not listed: [4] | [7] | [11] | [12] | [13]
inactive: all other assays above

Nc1ccc(C(=O)O)cc1
not listed: [10] | [11] | [12] | [13]
inactive: all other assays above

O=S1(=O)c2cccc3cccc(c23)N1CCCN1CCN(c2ccc(F)cc2)CC1
active: [8] 3.47 µM
not listed: [10] | [11] | [12] | [13]
inactive: all other assays above

CN(C)C(=S)SC(=S)N(C)C
inactive: [11] | [12]

CN1CCC(=C2c3ccccc3Sc3ccccc32)CC1
inactive: [13]

CNC(=O)CN(CCN(CCN(CC(=O)[O-])CC(=O)NC)CC(=O)[O-])CC(=O)[O-].O.[Gd+3]
inactive: [13]

CCOC(=O)OC(C)OC1=C(C(=O)Nc2ccccn2)N(C)S(=O)(=O)c2ccccc21 (configuration not stated)
inactive: [1] | [2] | [3] | [5] | [7]

CN=C(NC#N)NCCSCc1csc(N=C(N)N)n1
inactive: [1] | [2] | [4] | [5] | [6] | [7]

O=C(CCCN1CCC(O)(c2ccc(Br)cc2)CC1)c1ccc(F)cc1
inactive: [1] | [2] | [3] | [6] | [9]
active: [8] 2.75 µM

Oc1ccc(Cl)c2cccnc12
inactive: [1] | [2] | [3] | [6] | [8] | [9]

CN1C(CCl)Nc2cc(Cl)c(S(N)(=O)=O)cc2S1(=O)=O (configuration not stated)
inactive: [1] | [2] | [3] | [5] | [6] | [7] | [9]

COCc1c(C(C)C)nc(C(C)C)c(/C=C/[C@@H](O)C[C@@H](O)CC(=O)O)c1-c1ccc(F)cc1
inactive: [1] | [2] | [3] | [6] | [8]

CCCCCCc1ccc(O)cc1O
inactive: [1] | [2] | [4] | [5]
active: [8] 4.9 µM | [9] 8.71 µM

Cc1cc(N)c2cc(NC(=O)Nc3ccc4nc(C)cc(N)c4c3)ccc2n1
inactive: [1] | [2] | [3] | [5] | [6] | [9]
active: [8] 8.71 µM

CCCC(=O)Nc1ccc(OCC(O)CNC(C)C)c(C(C)=O)c1 (configuration not stated)
inactive: [1] | [2] | [4] | [5] | [8]

Reference: PubChem BioAssay (NCATS)
